Experimental data from the supplement of paper PMC6555819.

Tests used:
Test in all cases: PBM binding z-score (relative to random genomic background probes); higher = stronger binding; sequences stand for … in GC…GCGATTGACAGCGTAGAATGAAGG
[1] = system: RARb homodimer (NR concentration 270 nM)
In short: (§1)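 Ligand-free nuclear receptor dimers were applied to custom Agilent 4×180K protein-binding microarrays whose double-stranded probes carried direct-repeat seeds, single-nucleotide variants, half-site ablations and random human genomic background sequences in 34-nt variable regions. Incubation lasted 1 h. Binding z-scores were computed against the random background probes from regression-normalized fluorescence.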

[2] = system: RARg:RXRa (NR concentration 270 nM, RXRa partner concentration 90 nM)
In short: as §1

[3] = system: RARg homodimer (NR concentration 270 nM)
In short: as §1

[4] = system: RXRa DBDmut IVT, anti-RXR (DBD mutation: RXRa K156A/R161A, NR concentration 90 nM)
In short: as §1

[5] = system: RXRa homodimer (NR concentration 180 nM)
In short: as §1

[6] = system: THRa:RXRa (NR concentration 90 nM, RXRa partner concentration 90 nM)
In short: as §1

[7] = system: THRa homodimer (NR concentration 90 nM)
In short: as §1

[8] = system: VDR:RXRa (NR concentration 270 nM, RXRa partner concentration 90 nM)
In short: as §1

[9] = system: VDR homodimer (NR concentration 270 nM)
In short: as §1

Sequence	PBM binding z-score [1]	PBM binding z-score [2]	PBM binding z-score [3]	PBM binding z-score [4]	PBM binding z-score [5]	PBM binding z-score [6]	PBM binding z-score [7]	PBM binding z-score [8]	PBM binding z-score [9]
CCTTACGGGTCACTCCAGGTTATAGCTTCGGAGT	3.13	4.36	4.47	1.65	4.42	4.92	0.616	3.95	1.61
CCTGATAGGTCAATGGTCAGCTAAAGCAGCTCGC	3.38	4.62	4.89	1.32	3.76	1.72	-0.0298	1.99	0.339
ACTCAGAGGACAAAGGTCAGAGCTACGCCAGTGA	4.56	6.51	5.89	1.84	6.06	3.44	0.705		1.43
TGAATGAGGTTAAAGATCAGGGTACGTGGCGTCG	1.27	2.36	1.42	1.41	3.5	2.78	0.878		1.25
CCGAGTAGGTTATGGGGAATTCAGGCAACGGTGA	0.783	0.446	0.494	0.287	0.487	0.724	0.701		0.246
CCTACTGGGCCATCAGTTCATTGATATCAACGTT	0.932	0.31	0.439	0.88	-0.0335	0.411	0.333		3.3
CGAGACAGGTGAGAAGGTAACTCAGCCTCGATTA	0.319	0.434	0.338	-0.6	0.212	0.0357	-0.411		-0.621
CCAGACAGGTGAAAGGTAACTCAGTCTGGTACGC	0.781	1.39	0.817	0.137	2.13	0.824	-0.156		-0.251
CTAACTAGGTCAAGAGGTCAAAGTCCGCTTCCCG	5.82	8.23	7.39	2.89	8.23	4.27	2.29		4.55
TCTATAAGTTGATTAGGGCAACCGAAACAGCGGA	0.772	0.61	0.741	1.23	0.5	1.11	0.212		0.543
CAAACTATGTCACCGGAAGGTCAAAGTCCGCATG	4.63	5.37	4.06	1.32	4.15	3.11	1.99		2.33
ATCTCTAGGTAAAGATAGTTCAGCGAATGCAAAT	1.42	0.793	0.971	-0.00603	0.377	0.867	-0.0177		0.508
TAGCCTAGGTCATGCGGGCCAGTGTAGTGTCGGC	3.06	3.69	4.29	0.446	2.6	2.99	0.878		0.567
CGTCCAAGGTCAAATGTCAGTGAAGAGATGACGG	4.41	6.58	7.15	3.82	6.77	4	2.21		2.75
CGTCCAAGGTCAATGCTAGGTCAGCGAAAGCATT	4.51	7.74	7.14	3.47	5.38	4.61	3.1		3.23
GCTTACGGGTCAAAGGTTTTAGCATGAATAGAAT	2.53	4.83	4.15	2.2	6.49	2.76	-0.137		1.41
CCTATTACTTGACCATAAGGGCAACCGAAGCTCG	1.99	0.821	1.15	0.77	0.915	1.84	1.86		1.23
TCTATGAGTTGATTAGGGCAACCGAAACAGCGGA	0.553	0.54	0.536	1.45	0.681	0.857	-0.131		0.333
AGAATGAGGTTATTGAGATCAGGGAATTGCGGTC	1.07	1.43	0.831	2.21	2.16	2.45	1.01		1.28
TCATATAGGTAAAGGTGAATGTCGAACGATATGA	1.3	1.37	1.21	0.686	1.9	1.16	-0.293		-0.0294
CCGAGTAGGTTTTGGGGCATTCAGGCAACGGTGA	0.615	-0.245	-0.424	0.218	-0.246	0.595	0.467		0.218
GCCGACAGGTGAAACGCAGGTAACTCAGGGTGGC	-0.0352	0.819	0.229	-0.346	0.514	1.35	-0.657		-0.993
CTTACAGGGTCAGCTAGGCCAGAGTAGGGACGGC	3.2	4.47	4.97	1.83	4.42	2.97	0.729		0.875
GCTATTAGTTTAAAGGGCAACCGAATGATTCTCG	2.38	1.36	1.44	1.56	1.05	0.923	0.375		0.916
CCTACTGGGCCATCAGGTCATTCATATCAACGTT	2.53	1.94	1.92	0.469	1.3	3.03	3.02		2.34
TCAATGAGGTTATAAGATCAGGGAACGTTGCAAA	0.57	1.52	0.993	1.75	2.19	1.84	0.0539		0.536
TGATATAGGTAAAAGGTGAAAGTCGGTGTGGTAA	2.03	1.86	1.13	-0.0828	2.92	1.8	0.423		0.42
TCATATAGGTAATACAGGTGAAAGTCGGCATCTA	0.693	0.799	0.796	1.54	1.44	1.1	0.471		-0.0243
ATCGAAAGGTCGAGGTGAGTATTGAGAAAGGGAA	3.11	4.2	3.88	0.619	4.12	2.93	0.768		0.377
